Measurements from publication PMC10163288.
Not all results are given here. No count for the full screen is at hand.

B1: il10ra_site1_normal_mot_HHH_b1_04514_000000156_0001_1_18_H_._HHH_b1_03241_0001_0000100007_0000001_0 (protein)
chain: SSSSYEEVKELIEEIIELAREGNPEEAEKVLRELERLAEELNNPAIRFVVRLLEEVIERQSSSSS
B2: il10ra_site1_sap_15_mot_HHH_b2_02354_af2_000000157_0001_40_56_H_._HHH_b1_07270_0001_0000500051_0000001_1_0001 (protein)
chain: SSSSSEQERAALRFAKWLIEIIEETGNPSARRSLEVMLWLLERINSEEAEELLKEAEELLSSSSS
B3: il10ra_site1_normal_mot_39ab2cb694c8b9c1dc7e65c0d672c93e_0001_000000036_0001_53_65_H_._HHH_b1_05574_0001_0000300023_0000001_0 (protein)
chain: SSSSSEEERIEELIEEAKELLERGNPEEALELVLEALRLAYQNRNAELLQELWRLAKEIASSSSS
B4: il10ra_site1_normal_mot_HHH_b2_05548_000000224_0001_41_54_H_._HHH_b1_07835_0001_0000100002_0000002_0_af2pred_0001 (protein)
chain: SSSSSDEEVEQLLEEAERLLKEGNPEEAAKVVAKAAELALELGNVELIKLVVELLRLIANSSSSS
B5: il10ra_site1_normal_mot_HHH_b1_00999_000000080_0001_41_55_H_._HHH_b1_01870_0001_0000600018_0000001_0 (protein)
chain: SSSSSSSEEEVEELLEEAKEIDDPREAARVLQEATHIALRNQNPELLRLVWEVVKRLGSSSSSSS
B6: il10ra_site1_normal_mot_HHH_b2_04945_000000076_0001_1_19_H_._HHH_b2_05056_0001_0000400022_0000001_0 (protein)
chain: SSSSTDELFEEVRRIIEEAVRLYREGNPEEARRLVEEALELAEENNNFALVFALEHLLRDLSSSS
B7: il10ra_site1_normal_mot_HHH_b2_07144_000000289_0001_1_18_H_._HHH_b2_04284_0001_0000200013_0000001_1 (protein)
chain: SSSSSENHRAYELSREAAELLRQGNEEEAREVLEEVKEIAEEANNPILEFAARAIEKAVNSSSSS
B8: il10ra_site1_normal_mot_HHH_b2_01032_000000296_0001_1_18_H_._HHH_b1_04384_af2_0001_0000600026_0000001_1 (protein)
chain: SSSSSDEEEELLELSRQAFELALRGNPEEAREVLEEAERLARELGDERLLRLVEELLQALSSSSS
B9: il10ra_site1_sap_16_mot_HHH_b2_00093_af2_000000025_0001_40_54_H_._HHH_b1_03751_0001_0001000047_0000001_0_0001_af2pred_0001 (protein)
chain: SSSSSEEERFYQLLLEALRLARRLNDEEVEEELRELLEEYKQKGDPRVEERIEELLKELRSSSSS
B10: il10ra_site1_sap_29_mot_HHH_b2_02354_af2_000000157_0001_40_56_H_._ems_3hM_2942_af2_0001_0000100002_0000002_1_0001_af2pred_0001 (protein)
chain: SSSSTAEEDVRLAIAAAELALKAGDPEKARRALEIAKLIARQGNNPELEEELEELEEEINSSSSS
B11: il10ra_site1_normal_mot_HHH_b2_00479_000000091_0001_1_12_H_._HHH_b2_03388_af2_0001_0000400024_0000002_0 (protein)
chain: SSSSTEENDEVYKLIREALELMARGNPEEARKVLEEAEEILEELNNRVLLFNVRFLLRELGSSSS
B12: il10ra_site1_normal_mot_HHH_b1_05056_000000217_0001_1_20_H_._HHH_b2_04661_af2_0001_0000500034_0000002_0 (protein)
chain: SSSSDEEELEELLEKLEELAEKGDRERFLELVLRLSELIFRLGDKEALQRLWELVREFLRRSSSS
B13: il10ra_site1_normal_mot_HHH_b2_02337_000000026_0001_38_52_H_._HHH_b2_04776_0001_0000200023_0000003_0 (protein)
chain: SSSSSSEEEEEIEELLEQLERAKSDEEISEVALRLVRLIWELNNQELLQRLWEIVKRLASSSSSS
B14: il10ra_site1_normal_mot_HHH_b2_04274_000000146_0001_1_19_H_._5a9ba470ffdefe7bbe7d066b6a6aec3b_0001_af2_0001_0000200013_0000001_1_af2pred_0001 (protein)
chain: NELVKAIRLLLQRFADDPEVLRVLRRILKLSLEDPEEAVELLLELAEKLGDPEVEELAREVERRR
B15: il10ra_site1_sap_16_mot_HHH_b2_08144_af2_000000046_0001_38_52_H_._HHH_b2_08331_0001_0000200020_0000002_0_0001 (protein)
chain: SSSSNAAEYLVRQALRAARLAKENNDPELVKRALEIAERIAENANDPELKELVEEVEEELESSSS
B16: il10ra_site1_normal_mot_HHH_b1_05326_000000242_0001_1_20_H_._HHH_b2_08124_0001_0000100011_0000002_0 (protein)
chain: SSSSSSDEFLRLLRRIFRLLLRGNPEEAQELLEELEELAEELNDPAARRAVEILKEAASSSSSSS
B17: il10ra_site1_normal_mot_HHH_b1_02809_af2_000000277_0001_40_57_H_._HHH_b2_07682_0001_0000300022_0000001_0_af2pred_0001 (protein)
chain: SSSSSRDEEAVRRALRLAKWLREAGDEEAVRKYLKAAKILAKRIGDPELEELVERVEEHLSSSSS
B18: il10ra_site1_normal_mot_HHH_b2_00273_000000062_0001_23_39_H_._HHH_b2_06821_0001_0000300032_0000001_0 (protein)
chain: SSSSEIEEFIEEVEERVRELVERGDTEEALQLLWEAAKLVAENNDEEALRILMELLRLVFRSSSS
B19: il10ra_site1_normal_mot_HHH_b2_01235_000000294_0001_1_18_H_._HHH_b1_05611_0001_0000600040_0000001_0_af2pred_0001 (protein)
chain: SSSSDVTERVLELLREALKLLKDGNPEEAREVLEEAEELAEEGNDELLRHLIEFAQEEIDSSSSS
B20: il10ra_site1_sap_16_mot_HHH_b2_03220_af2_000000223_0001_23_40_H_._HHH_b1_06161_af2_0001_0000300008_0000002_0_0001 (protein)
chain: SSSSSSDEEAAELIREISKVLAEGDRERVEELLEELEKLAEELGDPAARIYVEFVKQLLSSSSSS
B21: il10ra_site1_sap_21_mot_HHH_b1_05357_000000034_0001_23_39_H_._HHH_b2_05349_0001_0000600054_0000001_0_0001_af2pred_0001 (protein)
chain: SSSSNREQRVAELLARALRAAAEGNPEEAERLLEEARELAEELNDEELERAIEILKRYVERSSSS
B22: il10ra_site1_sap_23_mot_0eddeacbb14b769e73e254714f31e2f9_0001_af2_000000127_0001_37_51_H_._HHH_b1_00538_0001_0000500024_0000001_0_0001 (protein)
chain: SSSSSEEEEKAKELIELLEELAKEGDPEEFNRVALEAVRLVLELGDAELLRELWELFKSVSSSSS
B23: il10ra_site1_normal_mot_HHH_b1_08477_000000091_0001_40_57_H_._HHH_b1_03479_0001_0000200016_0000001_0 (protein)
chain: SSSSSEEEERVRQALRFAEALYKSGNPEAAESLLRVLVQSLRRLGNEELVELVEQVLEELNSSSS
B24: il10ra_site1_normal_mot_8756ee2cf497b5429c717dfc0c0bcfd6_0001_000000186_0001_1_13_H_._HHH_b2_04770_af2_0001_0000400016_0000001_0_af2pred_0001 (protein)
chain: SSSSSSDEELKRVQELIRRAAKITDEEELREVLEEAKELAEELGNEILRVIVEFLLELMTSSSSS

Each binder was assayed against il10ra, Q13651 (assay: yeast display titration).
il10ra, Q13651, sequence (Q13651 whole entry): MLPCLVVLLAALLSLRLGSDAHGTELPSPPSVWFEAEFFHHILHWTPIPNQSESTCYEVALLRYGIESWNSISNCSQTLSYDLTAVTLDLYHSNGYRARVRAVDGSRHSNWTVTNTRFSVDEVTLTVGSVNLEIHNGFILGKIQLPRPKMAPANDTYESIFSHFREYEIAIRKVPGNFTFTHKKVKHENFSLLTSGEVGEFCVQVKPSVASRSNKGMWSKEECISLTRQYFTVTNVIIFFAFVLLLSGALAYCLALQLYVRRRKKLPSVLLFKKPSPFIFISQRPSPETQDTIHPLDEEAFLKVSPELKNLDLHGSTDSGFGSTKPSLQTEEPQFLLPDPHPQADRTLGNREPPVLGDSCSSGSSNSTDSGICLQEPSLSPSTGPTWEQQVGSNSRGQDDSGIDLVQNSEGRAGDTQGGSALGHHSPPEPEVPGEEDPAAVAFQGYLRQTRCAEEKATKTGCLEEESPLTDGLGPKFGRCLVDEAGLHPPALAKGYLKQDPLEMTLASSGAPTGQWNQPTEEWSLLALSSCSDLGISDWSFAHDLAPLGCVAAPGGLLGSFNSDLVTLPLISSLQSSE

| Binder | apparent Kd |
| --- | --- |
| B1 | > 786 nM (inactive) |
| B2 | no binding seen (inactive) |
| B3 | no binding seen (inactive) |
| B4 | no binding seen (inactive) |
| B5 | no binding seen (inactive) |
| B6 | no binding seen (inactive) |
| B7 | no binding seen (inactive) |
| B8 | no binding seen (inactive) |
| B9 | no binding seen (inactive) |
| B10 | > 1500 nM (inactive) |
| B11 | no binding seen (inactive) |
| B12 | no binding seen (inactive) |
| B13 | no binding seen (inactive) |
| B14 | no binding seen (inactive) |
| B15 | no binding seen (inactive) |
| B16 | no binding seen (inactive) |
| B17 | no binding seen (inactive) |
| B18 | no binding seen (inactive) |
| B19 | no binding seen (inactive) |
| B20 | no binding seen (inactive) |
| B21 | no binding seen (inactive) |
| B22 | no binding seen (inactive) |
| B23 | no binding seen (inactive) |
| B24 | no binding seen (inactive) |
